This note sets out measurements from PubChem BioAssay.

The nature of test [1]: hit retest on RPL19A-GFP reporter strain – cell-based, S. cerevisiae, flow cytometry, cherry picks, mother/daughter gates, confirmation (AID 2270;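 active = GFP response below 50% of the DMSO control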). The settings on record: 3 h, at 10 µM, stronger effect = lower value, 100 = same GFP as DMSO wells. Background: In flow cytometry, cells or beads pass a laser one at a time.
A short description of test [2]: yeast TOR pathway reporter LAP4-GFP change – cell-based, cherry picks, flow cytometry, mother/daughter gates, confirmation (AID 2271;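 active = GFP response above 150% of the DMSO control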;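 also: ratio of sample to DMSO plate mean so 100% equals DMSO level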). Conditions: S. cerevisiae LAP4-GFP strain, 3 h, at 10 µM, stronger effect = higher value, 100 means same as DMSO control.
The nature of test [3]: TOR pathway reporter MEP2-GFP, retest of hits – S. cerevisiae, flow cytometry GFP, cherry picks, confirmation (AID 2272;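 active = GFP response above 150% of the DMSO control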;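 also: ratio of well signal to plate DMSO mean so 100% equals DMSO level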). Conditions: S. cerevisiae MEP2-GFP strain, 3 h, at 10 µM, stronger effect = higher value.
Test [4] in a line: yeast AGP1-GFP fluorescence change, single-dose – cell-based, flow cytometry, S. cerevisiae, cherry picks, confirmation (AID 2273).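 Also: median GFP channel fluorescence over the whole cell population gate.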 Conditions: S. cerevisiae AGP1-GFP strain, 3 h, at 10 µM.
The nature of test [5]: TOR pathway CIT2 reporter hit retest – S. cerevisiae, GFP fusion, cherry picks, mother/daughter gates, confirmation (AID 2274). The settings on record: S. cerevisiae CIT2-GFP strain, flow cytometry, 3 h, at 10 µM, stronger effect = higher value.
A short description of test [6]: green-channel fluorescence artefact in S. cerevisiae – s288c strain, artefact control for yeast TOR pathway GFP screen, dose response (AID 2757;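 active = fluorescence span over the dose series, or activity score, above about 33, limit read from the data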;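 also: thousands of bead-calibrated equivalent soluble fluorophore molecules from median cell fluorescence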). Conditions: 520 nm autofluorescence, flow cytometry, 3 h, at 33 µM, stronger effect = higher value, zero means same as solvent-only cells.
A short description of test [7]: reduced mouse 2C T cell binding to pMHC/ICAM-1 vesicles – MLPCN validation set, flow cytometry, LFA-1/ICAM-1 modulator project, pilot screen (AID 2523;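 active = response below a set limit, under 55% cells CD8-positive and vesicle-bound, and CD8 cells' 90th-percentile brightness under 279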;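 as to vesicle binding response: mean PE anti-B7-1 fluorescence of CD8+ cells relative to row control; 100% = QL9-loaded vesicles with DMSO vehicle in the same plate row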). Conditions: 2C mouse CD8+ T cells, at 7 µM, stronger effect = lower value; double positive events: measured here: CD8+/vesicle+ event percentage.
Test [8] addresses Integrin beta-1 (Homo sapiens) + Integrin alpha-4 (Homo sapiens) (UniProt P13612+P05556). Description: alpha4beta1 integrin LIBS antibody binding reduction – U937 cells, HUTS-21 mAb, flow cytometry, validation set, VLA-4 allosteric modulator project, pilot screen (AID 2674;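 active = inhibition above 50%, about 3 SD of the validation set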;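 also: antibody binding induced by the VLA-4 ligand LDV present at three times its Kd; 0% = LDV ligand with antibody and no compound and 100% = antibody without LDV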). The settings on record: HUTS-21 LIBS mAb binding, at 6.7 µM, stronger effect = higher value, binding induced by LDV ligand.

Test [9] can be described thus: calorie-restriction mimetic ROS inhibitors, yeast – validation compound set, pilot screen (AID 2706;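 active = superoxide response below 65% of plate, a cut near 3 SD across the whole screen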;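 also: yeast exposed to compound for one week at 30 degrees C before staining; 100% = mean of all compound wells on the same plate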). The settings on record: S. cerevisiae aging, superoxide DHE fluorescence; at 10 µM, stronger effect = lower value.
For test [10], the target named is Beta-adrenergic receptor kinase 1 (Homo sapiens) (UniProt P25098). In words: GRK2 binders displacing RNA aptamer, biochemical, validation, human GRK2, bead flow cytometry (AID 488806;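 active = aptamer binding inhibition above 30%, about 3 SD of noise from non-fluorescent compounds; inactive = inhibition at or below 30%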). Conditions: bead-bound GRK2, FAM-aptamer displacement, at 10 µM, stronger effect = higher value.
Beta-adrenergic receptor kinase 1 (Homo sapiens), sequence (P25098 whole entry, looked up): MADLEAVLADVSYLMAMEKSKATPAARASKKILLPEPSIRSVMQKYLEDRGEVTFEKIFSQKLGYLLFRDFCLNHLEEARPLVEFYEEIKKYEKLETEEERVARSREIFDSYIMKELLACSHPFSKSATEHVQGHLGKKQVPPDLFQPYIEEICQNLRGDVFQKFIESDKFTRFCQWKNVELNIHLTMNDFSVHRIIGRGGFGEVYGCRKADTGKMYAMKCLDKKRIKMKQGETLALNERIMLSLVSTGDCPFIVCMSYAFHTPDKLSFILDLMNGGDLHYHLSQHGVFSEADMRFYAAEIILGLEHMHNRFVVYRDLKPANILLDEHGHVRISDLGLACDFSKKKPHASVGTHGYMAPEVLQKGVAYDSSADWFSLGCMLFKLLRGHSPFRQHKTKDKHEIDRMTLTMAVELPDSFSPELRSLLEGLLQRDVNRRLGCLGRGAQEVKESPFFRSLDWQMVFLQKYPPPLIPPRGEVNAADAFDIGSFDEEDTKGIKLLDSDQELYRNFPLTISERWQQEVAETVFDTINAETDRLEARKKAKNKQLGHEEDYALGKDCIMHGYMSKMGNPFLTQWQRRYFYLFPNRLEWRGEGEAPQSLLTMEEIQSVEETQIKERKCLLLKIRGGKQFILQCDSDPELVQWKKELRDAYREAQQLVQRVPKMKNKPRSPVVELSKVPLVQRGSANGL
The target of test [11] is Beta-2 adrenergic receptor (Homo sapiens) (UniProt P07550). Description: agonist-induced loss of surface beta2AR – cell-based, FAP fluorogen, flow cytometry, validation set, pilot screen (AID 504459;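 active = percent response above 42, roughly 3 SD of non-fluorescent test compounds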;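 also: agonist-driven loss of surface beta2AR via internalization measured by FAP dye flow cytometry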). The settings on record: Am2.2-beta2AR cells, at 10 µM, stronger effect = higher value.
Beta-2 adrenergic receptor (Homo sapiens), sequence (P07550 whole entry, looked up): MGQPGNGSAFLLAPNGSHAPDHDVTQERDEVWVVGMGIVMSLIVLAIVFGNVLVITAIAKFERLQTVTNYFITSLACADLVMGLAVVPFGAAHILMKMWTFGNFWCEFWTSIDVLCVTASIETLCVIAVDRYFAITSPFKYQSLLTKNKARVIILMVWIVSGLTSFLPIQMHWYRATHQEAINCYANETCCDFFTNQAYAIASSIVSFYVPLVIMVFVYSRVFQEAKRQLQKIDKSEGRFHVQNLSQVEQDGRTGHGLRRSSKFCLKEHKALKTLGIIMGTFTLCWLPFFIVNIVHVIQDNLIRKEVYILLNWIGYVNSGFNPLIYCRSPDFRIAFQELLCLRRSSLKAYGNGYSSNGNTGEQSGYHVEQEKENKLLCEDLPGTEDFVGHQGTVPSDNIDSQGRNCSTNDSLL
Test [12] deals with AP-2 complex subunit beta (Homo sapiens) (UniProt P63010). Description: beta-arrestin/AP2 interaction blockers – biochemical, validation set, GST-AP2 beads, flow cytometry, pilot screen (AID 504541;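 active = inhibition above 54%, about 3 SD of non-fluorescent compounds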;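 also: AP2 carries R879A mutation and is captured from E. coli lysate; bead-bound FITC arrestin peptide fluorescence measuring arrestin peptide binding to AP2; 0% = DMSO wells and 100% = excess unlabeled arrestin peptide control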). Conditions: FITC arrestin peptide, at 10 µM, stronger effect = higher value, AP2 beta2 appendage fragment, R879A mutant.
AP-2 complex subunit beta (Homo sapiens), sequence (P63010 whole entry, looked up, the tested form may be a part, one chain of several): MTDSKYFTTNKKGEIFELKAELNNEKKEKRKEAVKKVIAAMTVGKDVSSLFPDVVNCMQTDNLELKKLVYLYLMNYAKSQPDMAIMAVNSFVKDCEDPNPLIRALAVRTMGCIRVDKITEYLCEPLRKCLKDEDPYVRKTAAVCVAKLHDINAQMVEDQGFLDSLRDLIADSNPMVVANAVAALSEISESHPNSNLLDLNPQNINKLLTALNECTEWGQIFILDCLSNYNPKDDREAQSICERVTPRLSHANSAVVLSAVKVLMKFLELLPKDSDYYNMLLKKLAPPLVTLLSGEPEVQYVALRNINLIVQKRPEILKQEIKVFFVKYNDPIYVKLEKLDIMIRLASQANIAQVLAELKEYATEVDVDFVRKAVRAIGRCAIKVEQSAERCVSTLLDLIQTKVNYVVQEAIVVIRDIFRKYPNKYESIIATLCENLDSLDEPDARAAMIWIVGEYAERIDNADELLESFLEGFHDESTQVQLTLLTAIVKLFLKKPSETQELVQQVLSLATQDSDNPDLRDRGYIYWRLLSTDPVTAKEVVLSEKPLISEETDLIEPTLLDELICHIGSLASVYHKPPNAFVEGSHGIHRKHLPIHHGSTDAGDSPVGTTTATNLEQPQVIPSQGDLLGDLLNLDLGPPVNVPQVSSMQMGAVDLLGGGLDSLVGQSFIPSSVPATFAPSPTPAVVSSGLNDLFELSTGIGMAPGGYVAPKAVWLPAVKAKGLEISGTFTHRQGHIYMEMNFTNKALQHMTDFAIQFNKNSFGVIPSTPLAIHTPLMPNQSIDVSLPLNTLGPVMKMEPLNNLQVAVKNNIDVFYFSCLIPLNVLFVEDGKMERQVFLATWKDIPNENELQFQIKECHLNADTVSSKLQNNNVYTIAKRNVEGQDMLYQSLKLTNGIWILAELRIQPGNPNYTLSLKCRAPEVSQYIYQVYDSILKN
A short description of test [13]: cytosolic pH regulators acting via V-ATPase – S. cerevisiae, pHLuorin, HTS validation (AID 504600; in the data active = response above about 15%;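 also: plate controls were DMSO for no effect and reference compound for full effect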). The settings on record: V-ATPase proton transport, at 10 µM, stronger effect = higher value.
Test [14] has as its system anti-desmoglein-3 scFv antibody binding to human DSG3. Description: blockers of pathogenic pemphigus antibody–desmoglein-3 binding – biochemical, validation compound set, bead-based, flow cytometry, pilot screen (AID 588368;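 active = binding below the plate cutoff, the plate median minus 3 SD, with a reading above zero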;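 also: signal is the median channel fluorescence of bead-bound GFP antibody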). Conditions: Protein G beads, DSG3-Fc, scFv-GFP binding, at 10 µM, stronger effect = lower value.
Test [15] can be described thus: Nile Red efflux blockade in pump-expressing yeast – validation compound set, multiplex, phenotypic, pilot screen (AID 588506;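 active = efflux inhibition above 0.42, the validation set average plus 4 SD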;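 also: Nile Red retained in cells so higher fluorescence means more efflux inhibition; 0 = negative control wells and 1 = enniatin B 25 µM full block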). Conditions: S. cerevisiae pump-expressing triplex, Nile Red efflux flow cytometry; at 10 µM; stronger effect = higher value; the pumps come from Candida albicans.
Test [16] has as its target ATP-binding cassette sub-family B member 6 (Homo sapiens) (UniProt Q9NP58). Description: blockers of ABCB6-driven porphyrin uptake – K562-ABCB6 cells, flow cytometry, validation set, pilot screen (AID 588550;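 active = inhibition above the screen-wide mean plus 3 SD, about 51%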;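 also: 0% = DMSO wells and 100% = benzethonium chloride 70 µM positive control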). Conditions: K562-ABCB6 porphyrin accumulation, 1 h, at 10 µM, stronger effect = higher value.
Test [17] is described as follows: AML differentiation inducers, ER-HoxA9 marrow cells – cell-based, GFP/MAC1 double positive, flow cytometry, validation set, primary screen (AID 588685;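 active = differentiation response of at least 50%, scaled between solvent and reference control, from cells with both markers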;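 also: compound exposure lasts four days before antibody staining and flow analysis; 0% = DMSO wells and 100% = 5 µM fulvestrant positive control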). The settings on record: stronger effect = higher value, normalized: vehicle 0, fulvestrant 100.
[18] abbreviates: measured here: daughter cell gate.
[19] abbreviates: measured here: mother cell gate.
Where [20] appears, read: measured here: mother cell gate response.

SMILES strings stand for the structures. This is one part of the list. The source made the active and inactive calls.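 The calls were made as follows, unless noted: active = GFP response above 150% of the DMSO level; inconclusive = fewer than 70 events counted for a yeast strain; inactive = the rest.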

Integrin beta-1 (Homo sapiens) + Integrin alpha-4 (Homo sapiens), sequence (P05556 whole entry, looked up): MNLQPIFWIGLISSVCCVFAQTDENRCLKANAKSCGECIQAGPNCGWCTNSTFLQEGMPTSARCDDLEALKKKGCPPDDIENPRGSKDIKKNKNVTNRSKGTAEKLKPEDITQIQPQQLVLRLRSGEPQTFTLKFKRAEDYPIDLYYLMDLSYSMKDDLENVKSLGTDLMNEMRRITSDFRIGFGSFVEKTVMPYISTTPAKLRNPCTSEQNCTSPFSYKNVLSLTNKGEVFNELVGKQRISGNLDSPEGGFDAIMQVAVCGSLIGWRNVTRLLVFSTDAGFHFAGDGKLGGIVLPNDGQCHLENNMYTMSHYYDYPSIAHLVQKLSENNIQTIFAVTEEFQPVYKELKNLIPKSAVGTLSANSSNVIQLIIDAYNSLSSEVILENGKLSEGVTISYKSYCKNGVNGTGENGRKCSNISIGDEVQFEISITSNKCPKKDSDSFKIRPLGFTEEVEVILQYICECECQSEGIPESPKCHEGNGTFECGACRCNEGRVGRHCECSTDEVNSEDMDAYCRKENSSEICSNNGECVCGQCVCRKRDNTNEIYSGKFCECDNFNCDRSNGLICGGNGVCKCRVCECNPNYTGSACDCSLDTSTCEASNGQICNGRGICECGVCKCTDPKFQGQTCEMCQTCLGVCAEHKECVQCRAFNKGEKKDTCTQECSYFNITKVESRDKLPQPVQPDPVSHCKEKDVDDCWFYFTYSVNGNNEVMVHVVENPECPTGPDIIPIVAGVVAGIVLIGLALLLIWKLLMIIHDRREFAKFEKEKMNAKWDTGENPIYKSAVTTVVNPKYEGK
Integrin beta-1 (Homo sapiens) + Integrin alpha-4 (Homo sapiens), sequence (P13612 whole entry, looked up): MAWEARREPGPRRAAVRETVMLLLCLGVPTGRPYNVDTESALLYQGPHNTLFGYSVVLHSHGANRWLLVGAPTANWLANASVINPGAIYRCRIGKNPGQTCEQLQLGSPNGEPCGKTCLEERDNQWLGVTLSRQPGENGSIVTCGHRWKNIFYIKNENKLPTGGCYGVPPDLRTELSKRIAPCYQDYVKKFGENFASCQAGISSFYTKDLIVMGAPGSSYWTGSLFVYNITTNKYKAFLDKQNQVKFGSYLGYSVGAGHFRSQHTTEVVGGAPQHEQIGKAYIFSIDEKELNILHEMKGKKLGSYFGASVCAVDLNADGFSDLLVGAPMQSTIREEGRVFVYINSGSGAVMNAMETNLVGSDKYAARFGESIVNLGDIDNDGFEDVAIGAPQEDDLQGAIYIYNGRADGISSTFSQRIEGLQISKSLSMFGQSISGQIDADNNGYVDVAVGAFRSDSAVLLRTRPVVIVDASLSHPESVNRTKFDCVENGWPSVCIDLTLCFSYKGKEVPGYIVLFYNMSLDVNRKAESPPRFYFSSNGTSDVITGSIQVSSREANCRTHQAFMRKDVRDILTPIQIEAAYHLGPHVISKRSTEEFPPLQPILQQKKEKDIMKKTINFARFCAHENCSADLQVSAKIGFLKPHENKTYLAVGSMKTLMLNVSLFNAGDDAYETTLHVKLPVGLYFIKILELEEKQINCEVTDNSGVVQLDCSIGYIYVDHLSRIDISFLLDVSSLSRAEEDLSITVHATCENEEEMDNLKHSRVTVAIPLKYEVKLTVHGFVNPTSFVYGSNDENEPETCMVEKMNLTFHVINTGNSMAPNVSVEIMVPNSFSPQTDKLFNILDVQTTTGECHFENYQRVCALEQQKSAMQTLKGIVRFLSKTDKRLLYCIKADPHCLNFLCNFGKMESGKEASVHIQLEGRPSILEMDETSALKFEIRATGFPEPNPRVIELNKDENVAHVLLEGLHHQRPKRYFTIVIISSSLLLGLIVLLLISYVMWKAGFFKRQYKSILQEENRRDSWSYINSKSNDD
ATP-binding cassette sub-family B member 6 (Homo sapiens), sequence (Q9NP58 whole entry, looked up): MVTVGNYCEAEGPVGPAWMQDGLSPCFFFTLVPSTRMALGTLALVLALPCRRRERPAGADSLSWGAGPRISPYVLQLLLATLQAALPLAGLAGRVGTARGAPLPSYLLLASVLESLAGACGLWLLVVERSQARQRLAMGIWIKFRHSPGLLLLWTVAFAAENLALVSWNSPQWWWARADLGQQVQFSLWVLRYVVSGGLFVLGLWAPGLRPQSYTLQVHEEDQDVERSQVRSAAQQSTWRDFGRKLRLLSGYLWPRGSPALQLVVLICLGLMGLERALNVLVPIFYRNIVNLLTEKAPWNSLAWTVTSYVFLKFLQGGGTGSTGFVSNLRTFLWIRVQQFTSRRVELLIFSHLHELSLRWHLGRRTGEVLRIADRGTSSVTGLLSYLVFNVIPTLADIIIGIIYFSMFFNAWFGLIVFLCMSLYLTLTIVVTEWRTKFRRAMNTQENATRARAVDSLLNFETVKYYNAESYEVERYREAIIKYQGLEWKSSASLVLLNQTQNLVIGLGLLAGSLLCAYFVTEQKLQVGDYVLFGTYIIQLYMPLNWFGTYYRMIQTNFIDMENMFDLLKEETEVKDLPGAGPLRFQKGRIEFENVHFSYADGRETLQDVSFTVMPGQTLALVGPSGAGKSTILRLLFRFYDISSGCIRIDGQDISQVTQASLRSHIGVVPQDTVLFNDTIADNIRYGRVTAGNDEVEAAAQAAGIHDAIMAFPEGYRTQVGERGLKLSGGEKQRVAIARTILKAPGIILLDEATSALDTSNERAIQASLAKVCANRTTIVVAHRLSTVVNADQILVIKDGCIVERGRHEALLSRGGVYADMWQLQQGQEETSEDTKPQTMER

`O=C(Nc1c(-c2ccccc2)nc2c(Br)cc(Br)cn12)c1ccco1`: the GFP response vs DMSO was 94.5% (inactive) in test [1], 94.7% in test [1] (setting [18]), 92.1% in test [1] (setting [19]) and 103% (inactive) in test [3]. Further, the GFP response relative to DMSO in [2] was 92.9% (inactive). The GFP response, % of DMSO was 98.8% (inactive) in [4], 100% (inactive) in test [5], 85.2% in [5] (setting [18]) and 90.4% in test [5] (setting [19]).

As for `Cc1ccccc1NC(=O)COC(=O)c1cc(=O)c2ccccc2o1`, the GFP response vs DMSO in [1] was 99.7% (inactive); in test [1] (setting [19]), 104%; in test [3] it was 97.8% (inactive). The GFP response relative to DMSO was 98.7% (inactive) in test [2], 98.7% in test [2] (measured here: daughter cell gate response) and 86% in test [2] (setting [20]). For the same compound, the GFP response, % of DMSO in [4] is 95.4% (inactive); in [5] it was 104% (inactive).

As to `Nc1ccc(-c2c3ccc(=O)cc-3oc3cc(O)ccc23)cc1C(=O)O`, the GFP response vs DMSO was 103% (inactive) in test [1], 96.4% in [1] (setting [18]), 104% in [1] (setting [19]) and 248% (active) in [3]. The GFP response relative to DMSO in test [2] is 150% (active). Further, the results for the GFP response, % of DMSO in test [4] and in test [5] were 107% (inactive) and 140% (inactive), respectively.

Regarding `Cc1ccc(-c2nn(C(C)(C)C)c3ncnc(N)c23)cc1`, the GFP response vs DMSO in test [1] was 46.7% (active); in test [1] (setting [18]), 43.7%; in test [1] (setting [19]), 46.7%; in [3] it was 116% (inactive). Moreover, in test [2], the GFP response relative to DMSO is 175% (active). Also, the GFP response, % of DMSO in [4] was 95.7% (inactive); in test [5], 45.8% (inactive); in test [5] (setting [18]) it was 62.1%; in test [5] (setting [19]), 43.5%. Further, the fluorescence change (kMESF span) in test [6] was -0.9 (inactive).

Take `Cc1ccc(NC(=O)c2ccc(Cl)c(N3C(=O)C=CC3=O)c2)cc1`: the GFP response vs DMSO was 86.1% (inactive) in test [1], 69.8% in test [1] (setting [19]) and 129% (inactive) in test [3]. Also, the GFP response relative to DMSO in test [2] is 217% (active); in test [2] (setting [20]), 186%. Further, the figures for the GFP response, % of DMSO in [4] and in test [5] were 97.1% (inactive) and 84.9% (inactive), respectively.

As to `Cc1c(/C=N/Nc2ccc(C(=O)O)cc2)c2ccccc2n1C`, the GFP response vs DMSO is 96.2% (inactive) in [1], 91.3% in test [1] (setting [18]), 95.8% in test [1] (setting [19]) and 103% (inactive) in [3]. For the same compound, in [2], the GFP response relative to DMSO was 105% (inactive). Moreover, the GFP response, % of DMSO is 95.5% (inactive) in [4], 91.7% (inactive) in test [5], 81.6% in [5] (setting [18]) and 82.6% in test [5] (setting [19]).

Consider `CN(C)CCCN(C(=O)c1cccs1)c1nc(-c2ccccc2)cs1`, for which the GFP response vs DMSO in test [1] was 98% (inactive); in test [3], 102% (inactive). Moreover, the GFP response relative to DMSO in test [2] was 90.7% (inactive). The GFP response, % of DMSO is 100% (inactive) in test [4] and 101% (inactive) in test [5].

Consider `Fc1ccc(C2Nc3cccc4cccc(c34)N2)cc1`, for which the GFP response vs DMSO is 98.2% (inactive) in [1] and 97.8% (inactive) in test [3]. The GFP response relative to DMSO in [2] is 106% (inactive). Moreover, the GFP response, % of DMSO in [4] is 95.4% (inactive); in test [5], 97.8% (inactive).

Consider `Cc1nc2ccc(Br)cn2c1NC(C)(C)C`, for which the results for the GFP response vs DMSO in test [1] and in [3] were 98.4% (inactive) and 100% (inactive), respectively. The GFP response relative to DMSO in test [2] was 96.2% (inactive). Besides, the figures for the GFP response, % of DMSO in test [4] and in test [5] were 97.6% (inactive) and 102% (inactive), respectively.

One may read the inhibition as the percentage by which the read-out fell short of the control. `CN1CCN(CCCN2c3ccccc3Sc3ccc(C(F)(F)F)cc32)CC1` yielded a double positive events in [7] of 64.7%. Further, in test [7], the vesicle binding response is 215% (inactive). Also, the values for the inhibition in test [8], in test [12] and in test [16] were 57.6% (active), 1.45% (inactive) and 8% (inactive), respectively. Also, in test [9], the superoxide response (% of plate) is 80.3% (inactive). In [10], the aptamer binding inhibition is -2% (inactive). For the same compound, the response in [11] is 23.7% (inactive); in [13], 24.5% (active). In test [14], the binding (% of control) was 109% (inactive). In addition, the efflux inhibition (fraction of control) in test [15] was 0 (inactive). Also, the differentiation response in test [17] was 7.82% (inactive).

For the compound `CCN(CC)CCCN(C(=O)c1cccs1)c1nc(-c2ccc(OC)cc2)cs1`, the GFP response vs DMSO was 104% (inactive) in [1] and 109% (inactive) in test [3]. Further, in test [2], the GFP response relative to DMSO is 98.7% (inactive). Further, the GFP response, % of DMSO in test [4] is 98% (inactive); in test [5], 107% (inactive); in test [5] (setting [18]), 101%; in [5] (setting [19]) it was 101%.
